Data published in ChEMBL document CHEMBL3433997, “St. Jude Leishmania screening dataset” (2016).

Tests used:
Format in all cases: functional
[1] = molecular target: Solute carrier family 2, facilitated glucose transporter member 1 (Homo sapiens) (UniProt P11166); assay: ST_JUDE_LEISH: Cytotoxicity at 2uM final concentration against transgenic Leishmania Mexicana promastigotes LmGLUT1 that are glucose transport deficient and complemented with the human glucose transporter GLUT1. Activity is measured by DNA content using SYBR green in vitro
Chain of Solute carrier family 2, facilitated glucose transporter member 1 (Homo sapiens) (P11166 whole entry): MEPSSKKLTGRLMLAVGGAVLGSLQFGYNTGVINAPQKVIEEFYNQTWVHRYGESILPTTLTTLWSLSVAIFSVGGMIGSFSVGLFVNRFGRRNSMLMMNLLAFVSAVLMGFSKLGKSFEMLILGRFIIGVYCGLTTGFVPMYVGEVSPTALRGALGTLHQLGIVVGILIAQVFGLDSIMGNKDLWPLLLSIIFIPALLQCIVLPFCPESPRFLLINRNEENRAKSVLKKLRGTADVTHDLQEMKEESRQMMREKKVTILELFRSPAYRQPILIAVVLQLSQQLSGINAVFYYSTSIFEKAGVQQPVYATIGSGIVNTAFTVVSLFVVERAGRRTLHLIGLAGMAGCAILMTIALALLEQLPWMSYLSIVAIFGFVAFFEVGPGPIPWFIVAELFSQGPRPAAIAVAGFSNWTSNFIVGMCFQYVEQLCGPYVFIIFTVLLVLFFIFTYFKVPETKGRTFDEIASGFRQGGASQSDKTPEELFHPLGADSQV

[2] = molecular target: Hexose transporter 1 (Plasmodium falciparum) (UniProt O97467); assay: ST_JUDE_LEISH: Cytotoxicity at 2uM final concentration against transgenic Leishmania Mexicana promastigotes LmPfHT that are glucose transport deficient and complemented with the Plasmodium falciparum hexose transporter. Activity is measured by DNA content using SYBR green in vitro
[3] = molecular target: Glucose transporter (Leishmania mexicana) (UniProt O61059); assay: ST_JUDE_LEISH: Cytotoxicity at 2uM final concentration against transgenic Leishmania Mexicana promastigotes LmGT2 that are glucose transport deficient and complemented with the L. Mexicana glucose transporter 2. Activity is measured by DNA content using SYBR green in vitro

Compound	inhibition [1] [%]	inhibition [2] [%]	inhibition [3] [%]
C#CCN(Cc1ccc2[nH]c(N)nc(=O)c2c1)c1ccc(C(=O)N[C@@H](CCC(=O)O)C(=O)O)cc1	4.21	3.35	3.66
CCCc1cc(C(=O)N[C@@H](Cc2ccccc2)[C@H](O)CNC(C)(C)c2cccc(OC)c2)c(F)c(N2CCCC2=O)c1	9.67	7.94	9.99
CCN(CC)CCNC(=O)c1ccc(NC(=O)c2ccc(-c3cc(NC(=O)CC4CCCC4)ccc3C)cc2)cc1	2.1	1.64	2.4
O=C(NC1CCC(CCN2Cc3cccc(F)c3C2)CC1)c1cccc(-c2cccnc2)c1 (configuration not stated)	0.7	1.22	-1.89
COc1ccccc1Cc1c(C)nc2nc(N)nc(N)c2c1C	6.33	4.07	7.13
CN(C(=O)Nc1ccc(C(F)(F)F)cc1)C1CCN(CCCCCNC(=O)/C=C/c2ccc(Cl)c(Cl)c2)CC1	4.18	2.6	0.47
COc1cccc(C(=O)NC(c2ccccc2OC)c2cc(Cl)c3cccnc3c2O)c1 (configuration not stated)	-1.87	-2.45	0.13
CCOC(=O)c1ccc(NCc2ccccn2)cc1	3.11	3.01	2.96
Cc1cc(NCCc2ccccc2)nc(NC(=N)Nc2cccc(Cl)c2)n1	-0.54	1.42	0.63
O=C(NC1CCCCC1)N(Cc1ccc(-c2cccc(CNCc3ccc4c(c3)OCO4)c2)cc1)C1CCN(Cc2ccccc2)CC1	2.19	1.74	0.81
Cc1cccc2nc(-c3ccc(-c4ccc(NC(=O)CN5CCN(C)CC5)cc4)cc3)[nH]c12	2.26	1.8	4.7
Cc1nc(-c2ccc(-c3ccc(C(=O)Nc4ccc(-n5ccnc5)c(N5CCN(C)CC5)c4)cc3)c(C)c2)no1	2.82	2.86	0.79
COc1ccccc1Cn1ccnc1SCC(=O)Nc1cccc(C(F)(F)F)c1	0.58	0.38	-0.75
CC(C)(CNC(=O)/C=C/c1ccc(C(F)(F)F)cc1)CNc1cc(=O)c2ccccc2[nH]1	1.07	-1.76	1.66
Cc1ccc(S(=O)(=O)Nc2ccc(Nc3nccc(Nc4cccc5[nH]ncc45)n3)cc2)cc1	1.77	2.62	0.3
Cc1cc(NC(=O)c2cccs2)ccc1OC1CCN(Cc2ccccc2)CC1	3.33	3.27	3.22
CCc1ccc(CN2CCC(NC(=O)c3cc(-c4ccc(N(C)C)cc4)cs3)C2)cc1 (configuration not stated)	1.27	4.08	6.01
Cc1cc(Nc2ccc(C)c(C)c2)n2nc(C)nc2n1	5.08	5.03	5.46
CCN1C(c2ccc(Cl)cc2)C(CNCc2ccccc2O)CC1(C)CO (configuration not stated)	8.9	7.62	4.57
CCOC(=O)c1cncc(/C=C/c2cc(C)cnc2N)c1	5.82	8.59	8.04

Compound	inhibition [1] [%]	inhibition [2] [%]	inhibition [3] [%]
Cc1cc(N[C@@H](Cc2ccccc2)C(=O)NCCc2ccccc2)nc(NCc2ccccc2C)n1	2.31	2.04	-0.14
CCCN(CC1CC1)c1ncc(-c2cccc(CNCc3ccccc3O)c2)cn1	-1.8	-2.3	-1.63
CCC[C@@H]([C@@H](CC1CCCCC1)C(=O)N[C@@H](CCCCNS(C)(=O)=O)C(=O)Nc1nccs1)N(O)C=O	1.61	3.98	-0.28
Nc1c2c(nc3ccc(NC(=O)CCCc4ccccc4)cc13)CCCC2	1.07	1.78	0.12
CS(=O)(=O)CCNCc1cccc(-c2cc3c(Nc4ccc(OCc5cccc(F)c5)c(Cl)c4)ncnc3s2)c1	-0.25	-0.11	-2.47
CCNc1cc(C(=O)N[C@@H](Cc2ccccc2)[C@H](O)CNC2(CC)CCCCC2)cc(N2CCCCS2(=O)=O)c1	-0.15	0.61	-2.89
COc1cccc(Cn2ccc3c4c(N)nc(N)nc4ccc32)c1	94.3	96	85.1
OC(CNc1ccnc(Nc2cccc(CCN3CCOCC3)c2)n1)c1ccccc1 (configuration not stated)	0.07	3.46	1.35
CC(C)CN(c1nc(C(=O)NNC(=O)[C@H](CC2CC2)NC(=O)c2cc3cc(OCCN4CCCCC4)ccc3o2)cs1)C1CC1	-3.13	0.58	0.46
O=c1c(Br)c(C(F)(F)F)[nH]c2ccc(Oc3ccccc3)cc12	2.41	2.75	2.63
CN1CCCC1CCNCc1cccc(-c2cnc(N3CCCC(C)(C)C3)nc2)c1 (configuration not stated)	108	103	104
CC(C)CC(=O)NC1CCN(Cc2c(-c3cccs3)nc3ccccc3c2C(=O)N[C@@H](C)C2CCCCC2)CC1	6.03	4.72	4.36
CCOC(=O)C(C(=O)OCC)c1nc(C)ns1	-1.35	0.58	0.53
Cc1cccc(C)c1C1CCN(C2CCC(NC(=O)/C=C/c3ccccc3)CC2)CC1 (configuration not stated)	5.77	5.67	5.46
COc1ccc(-c2ccc(CNC3Cc4ccccc4C3)cc2)cc1S(=O)(=O)NCCN1CCCC1	1.48	3.39	-0.28
CN1CCN(CCCNc2ncc3c(-c4ccc(NC(=O)Nc5cc(C(F)(F)F)ccc5F)c(F)c4)nn(C)c3n2)CC1	-0.98	-3.33	7.86
CCc1c(CCNCCCCCCNCCc2ccc(OC)c(OC)c2CC)ccc(OC)c1OC	8.52	7.29	6.3
Cc1cc(CNCCCCCCNCc2ccc(Cl)cc2)ccc1O	9.89	7.77	9.18
Cc1c(Cn2ncc(N3CCC(N)CC3)c(Cl)c2=O)cccc1NC(=O)Nc1ccc(-c2ccccc2)cc1	3.52	4.24	5.11
